Measured values from the supplement of paper PMC9399229.
Structures can show the parent of a compound that is named as a salt. ± gives the standard deviation of the averaged measurements. The full ranking holds about 1,900 compounds; the median of “relative cell viability (CellTiter-Glo), compound alone” is about 1, and the lowest 2% start at about 0.16. The sample holds the lowest values, similar compounds and a random draw of the others, so the mix is not that of the screen.

Each compound was assayed on Hep3B (assay: relative cell viability (CellTiter-Glo), compound alone (fraction); higher = more viable cells (less growth inhibition)). Settings: cabozantinib 0 µM; 4 days.

Compound | relative cell viability
CCn1cc(NC(=S)Nc2cc(Cl)ccc2OC)c(C(N)=O)n1 | 1.44 ± 0.14
C1=N/C2=N/c3ccc(OCCN4CCCC4)c(c3)COC/C=C/COCc3cccc(c3)C(=C1)N2 [Pacritinib (SB1518)] | 0.1545 ± 0.0015
CN(C)c1cccc(-c2c3c(=O)n(-c4ccccc4Cl)[nH]c3cc(=O)n2C)c1 | 1.12 ± 0.1
O=C(NCCS(=O)(=O)c1ccc(C(F)(F)F)cn1)c1ccc(Cl)cc1 | 1.2 ± 0.049
C[C@@H](Oc1cc(-n2cnc3ccc(CN4CCN(C)CC4)cc32)sc1C(N)=O)c1ccccc1C(F)(F)F | 0.668 ± 0.04
O=C1CCC[C@@H]2[C@H]3CCC[N+]4([O-])CCC[C@@H](CN12)[C@@H]34 (some centres not stated) [Oxymatrine] | 1.09 ± 0.21
CC1CNc2c(cccc2S(=O)(=O)N[C@@H](CCCNC(=N)N)C(=O)N2CC[C@@H](C)C[C@@H]2C(=O)O)C1 (some centres not stated) [Argatroban] | 1.02 ± 0.17
CO[C@H]1C[C@@H]2CC[C@@H](C)[C@@](O)(O2)C(=O)C(=O)N2CCCC[C@H]2C(=O)O[C@H]([C@H](C)C[C@@H]2CC[C@@H](OC(=O)C(C)(CO)CO)[C@H](OC)C2)CC(=O)[C@H](C)/C=C(\C)[C@@H](O)[C@@H](OC)C(=O)[C@H](C)C[C@H](C)/C=C/C=C/C=C/1C | 1.04 ± 0.013
CCOC(=O)[C@H](CCc1ccccc1)N[C@H]1CCCN2CCC[C@@H](C(=O)O)N2C1=O [Cilazapril Monohydrate] | 0.947 ± 0.13
CC(C)(C)C[C@@H]1N[C@@H](C(=O)N[C@H]2CC[C@H](O)CC2)[C@H](c2cccc(Cl)c2F)[C@]12C(=O)Nc1cc(Cl)ccc12 | 1.09 ± 0.025
O=C1c2c(O)ccc(O)c2C(=O)c2c(NCCNCCO)ccc(NCCNCCO)c21 [Mitoxantrone HCl] | 0.0676 ± 0.0056
O=C1c2c(O)ccc(O)c2C(=O)c2c(NCCNCCO)ccc(NCCNCCO)c21 [Mitoxantrone] | 0.0757 ± 0.0097
O=C1c2cccc(O)c2C(=O)c2c(O)cc(CO)cc21 [Aloe-emodin] | 0.96 ± 0.11
Cc1ccc([N+](=O)[O-])cc1S(=O)(=O)N(C)/N=C/c1cnc2ccc(Br)cn12 | 0.139 ± 0.01
Nc1nc(NC2CC2)cc(-c2cccc(Cl)c2Cl)n1 | 1.162 ± 0.0077
NS(=O)(=O)NCCNc1nonc1/C(=N/O)Nc1ccc(F)c(Br)c1 | 1.24 ± 0.064
Fc1ccc2[nH]ccc2c1-c1nc(N2CCOCC2)c2sc(CN3CCN(CC4CC4)CC3)cc2n1 | 0.871 ± 0.011
Cn1cncc1[C@@](N)(c1ccc(Cl)cc1)c1ccc2c(c1)c(-c1cccc(Cl)c1)cc(=O)n2C [Tipifarnib] | 0.995 ± 0.046
Cc1nc(-c2cn3c(n2)-c2ccc(-c4cnn(C(C)(C)C(N)=O)c4)cc2OCC3)n(C(C)C)n1 | 1.01 ± 0.032
c1ccc(NCc2ccc(CNc3ccccn3)cc2)nc1 | 1.09 ± 0.085
COc1cc([C@@H]2c3cc4c(cc3[C@@H](O[C@@H]3O[C@@H]5CO[C@@H](C)O[C@H]5[C@H](O)[C@H]3O)[C@H]3COC(=O)[C@H]23)OCO4)cc(OC)c1O [Etoposide] | 1.22 ± 0.11
COc1cc([C@@H]2c3cc4c(cc3[C@@H](O[C@@H]3O[C@@H]5CO[C@@H](c6cccs6)O[C@H]5[C@H](O)[C@H]3O)[C@H]3COC(=O)[C@H]23)OCO4)cc(OC)c1O [Teniposide] | 0.113 ± 0.0088
COc1cccc(C=NCCN=Cc2cccc(OC)c2[O-])c1[O-].[Cl-].[Mn+3] | 1.04 ± 0.041
Nc1ccc(-c2ccc3ncc4ccc(=O)n(-c5cccc(C(F)(F)F)c5)c4c3c2)cn1 [Torin 2] | 0.147 ± 0.014
COc1ccc(-c2ccc3ncc4c(c3c2)n(-c2ccc(N3CCNCC3)c(C(F)(F)F)c2)c(=O)n4C)cn1 | 0.202 ± 0.013
CN1C(=O)C(Cc2c[nH]c3ccccc23)NC1=S (configuration not stated) [Necrostatin-1] | 1.154 ± 0.0058

Compound | relative cell viability
CCn1c(N)c(C(=O)NC)c(=O)c2ccc(C#CC(C)(O)COC)nc21 (configuration not stated) | 0.951 ± 0.15
Cc1ccc(-n2sc(=O)n(Cc3ccc(F)cc3)c2=O)cc1 | 1.03 ± 0.086
C=CC(=O)Nc1cc(Nc2nccc(-c3c[nH]c4ccccc34)n2)c(OC)cc1N(C)CCN(C)C | 0.913 ± 0.049
O=C(NC[C@H](O)CN1CCc2ccccc2C1)c1cc(NC2COC2)ncn1 | 1.09 ± 0.029
Cn1c(Nc2ccc(C(F)(F)F)cc2)nc2cc(Oc3ccnc(-c4ncc(C(F)(F)F)[nH]4)c3)ccc21 | 0.9528 ± 0.0094
CN[C@@H](C)C(=O)N[C@H](C(=O)N1CCC[C@H]1C(=O)Nc1snnc1-c1ccccc1)C1CCCCC1 | 0.229 ± 0.13
CC[C@@H]1/C=C(\C)C[C@H](C)C[C@H](OC)[C@H]2O[C@@](O)(C(=O)C(=O)N3CCCC[C@H]3C(=O)O[C@H](/C(C)=C/[C@@H]3CC[C@@H](O)[C@H](OC)C3)[C@H](C)[C@@H](O)CC1=O)[C@H](C)C[C@@H]2OC [Ascomycin (FK520)] | 1.16 ± 0.12
CN(NC(=O)CC(=O)NN(C)C(=S)c1ccccc1)C(=S)c1ccccc1 [Elesclomol (STA-4783)] | 0.0115 ± 0.0045
O=C(O)CCNC(=O)c1ccccc1 [Betamipron] | 0.9 ± 0.089
O=C(O)c1ccccc1 [Benzoic Acid] | 1.26 ± 0.07
COc1cc(N2CCC(N3CCN(C)CC3)CC2)ccc1Nc1ncnc(Nc2ccccc2S(=O)(=O)C(C)C)n1 | 0.887 ± 0.056
Cc1cc(Nc2ccc(NC(=O)c3ccc(Nc4ccnc5ccccc45)cc3)cc2)nc(N)n1 | 0.227 ± 0.023
CN(C)CCCNC(=O)c1ccc(-c2cc(O)c3ncccc3c2)cc1 | 0.898 ± 0.27
CC(C)(CO)c1cc2cc(NC(=O)C3(c4ccc5c(c4)OC(F)(F)O5)CC3)c(F)cc2n1C[C@@H](O)CO | 1.14 ± 0.18
Cc1ccc(NC(=O)C2(c3ccc4c(c3)OC(F)(F)O4)CC2)nc1-c1cccc(C(=O)O)c1 [VX-809 (Lumacaftor)] | 0.144 ± 0.025
C[C@]1(c2nc3c(C(N)=O)cccc3[nH]2)CCCN1 [Veliparib (ABT-888)] | 1.02 ± 0.44
CN1CCN(C2CCN(C(=O)Nc3cc(Oc4ccc(NC(=O)C5(C(=O)Nc6ccc(F)cc6)CC5)c(F)c4)ccn3)CC2)CC1 [Golvatinib (E7050)] | 1.15 ± 0.079
COc1ccc(-c2cc(=O)c3c(O)cc(O)cc3o2)cc1O [Diosmetin] | 1.35 ± 0.14
O=c1cc(CN2CCOCC2)occ1OCCCCCSc1ccnc2cc(C(F)(F)F)ccc12 | 1.29 ± 0.14
CN(C)Cc1c(C(=O)NCCOc2ccc(C(=O)NO)cc2)oc2ccccc12 | 0.153 ± 0.054
CC/C(=C(\c1ccccc1)c1ccc(OCCN(C)C)cc1)c1ccccc1 [Tamoxifen Citrate] | 1.26 ± 0.064
CC/C(=C(\c1ccc(O)cc1)c1ccc(OCCNC)cc1)c1ccccc1 [Endoxifen HCl] | 1.16 ± 0.081
O=C(Nc1c[nH]nc1-c1nc2ccc(CN3CCOCC3)cc2[nH]1)NC1CC1 | 0.3 ± 0.036
O=[N+]([O-])c1ccc2c(c1)S(=O)(=O)C=C2 [Stattic] | 1.03 ± 0.043
N#Cc1cc(CN2CCC(Nc3ncnc4sc(Cl)cc34)CC2)ccc1F | 1.42 ± 0.079
C[C@]12CC[C@@H]3c4ccc(OC(=O)c5ccccc5)cc4CC[C@H]3[C@@H]1CC[C@@H]2O [Estradiol Benzoate] | 1.19 ± 0.14

Compound | relative cell viability
CCN(CC)Cc1ccc2cc(COC(=O)Nc3ccc(C(=O)NO)cc3)ccc2c1 [Givinostat (ITF2357)] | 0.156 ± 0.0025
COc1ccc(Cn2ccc3ccc(C(=O)NO)cc32)cc1 | 0.909 ± 0.14
CCN(CC)CCNC(=O)c1ccc(N)cc1 [Procainamide HCl] | 0.954 ± 0.032
OCc1ccc(O[C@@H]2O[C@H](CO)[C@@H](O)[C@H](O)[C@H]2O)cc1 [Gastrodin] | 1.354 ± 0.0026
COC(=O)c1ccc2c(c1)NC(=O)/C2=C(\Nc1ccc(N(C)C(=O)CN2CCN(C)CC2)cc1)c1ccccc1 [Nintedanib (BIBF 1120)] | 0.761 ± 0.038
CN(C)Cc1cccc(N/C(=C2\C(=O)Nc3cc(C(N)=O)ccc32)c2ccccc2)c1 | 0.7302 ± 0.0057
CCS(=O)(=O)Nc1ccc2c(c1)/C(=C(/Nc1ccc(CN3CCCCC3)cc1)c1ccccc1)C(=O)N2 [Hesperadin] | 0.112 ± 0.0022
CCCCN(Cc1ccc(C(=O)NO)cc1)C(=O)Nc1ccccc1 [Nexturastat A] | 1.06 ± 0.17
CC(C)[C@H](C(=O)Nc1ccc(C(=O)NO)cc1)c1ccccc1 | 0.138 ± 0.015
CC(=O)Nc1ccc(C(=O)Nc2ccccc2N)cc1 [CI994 (Tacedinaline)] | 1.17 ± 0.1
CCn1cc(-c2ccnc3[nH]c(-c4cccc(CN(C)C)c4)cc23)c(-c2ccc(NC(=O)N(C)C)cc2)n1 | 0.94 ± 0.099
COc1ccccc1-c1cc(Nc2cccc(CS(N)(=O)=O)c2)ncn1 | 1.11 ± 0.029
CN(C)C(=O)Nc1cccc(-c2ccc(N(C)C)cc2)c1 [Atglistatin] | 1.37 ± 0.12
O=C(Nc1cc(C(F)(F)F)ccc1N1CCCCC1)c1ccncc1 | 1.07 ± 0.016
CC(C)n1nc(-c2ccc3oc(N)nc3c2)c2c(N)ncnc21 | 0.387 ± 0.022
CC1(C)CCC[C@]2(C)[C@H]3CC(=O)O[C@]3(C)CC[C@@H]12 [Sclareolide] | 0.9838 ± 0.007
Cc1c(CN2CCN(C(=O)[C@H](C)O)CC2)sc2c(N3CCOCC3)nc(-c3cnc(N)nc3)nc12 | 0.546 ± 0.022
COc1ccc(-c2nc(N3CCOCC3)c3sc(CN(C)c4ncc(C(=O)NO)cn4)cc3n2)cn1 | 0.132 ± 0.013
CS(=O)(=O)N1CCN(Cc2cc3nc(-c4cccc5[nH]ncc45)nc(N4CCOCC4)c3s2)CC1 | 1.17 ± 0.013
Cc1c(Cc2ccc3ccccc3n2)c2cc(F)ccc2n1CC(=O)O | 1.08 ± 0.055
CN1C(C(=O)Nc2ccccn2)=C(O)c2sccc2S1(=O)=O [Tenoxicam] | 1 ± 0.051
O=C(COc1ccc(C(=O)c2ccccc2)cc1)NC1CCN(Cc2ccccc2)CC1 [AdipoRon] | 0.881 ± 0.096
CN1CCN(c2ccc3nc(-c4c(N)c5c(F)cccc5[nH]c4=O)[nH]c3c2)CC1 [Dovitinib (TKI-258, CHIR-258)] | 0.85 ± 0.018
CN1CCN(c2ccc3nc(-c4c(N)c5c(F)cccc5[nH]c4=O)[nH]c3c2)CC1 [Dovitinib (TKI258) Lactate] | 0.67 ± 0.011
CN1CCN(c2ccc3nc(-c4c(N)c5c(F)cccc5[nH]c4=O)[nH]c3c2)CC1 [Dovitinib (TKI-258) Dilactic Acid] | 0.6208 ± 0.0046
